Assay results published in PubChem BioAssay AID588398 (Broad Institute, 2011).
Hit rate of the full screen: of about 1,200 compounds, about 110 (9.2%) were called active. Not shown: some 8% with an inconclusive outcome. A selection follows. Measured potencies and affinities stand elsewhere. Unmarked numbers belong to inactive results.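 Rule for the calls: active = pathway reporter half-maximal dose under half the control reporter's, or control reporter unaffected while pathway reporter is inhibited; inconclusive = either signal flat at 30 to 70% inhibition or poorly fitted; inactive = the rest.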

assay: TES1-eGFP NF-kB reporter inhibition versus Tet-On dsRED, dose response, selectivity assay for LMP1 NF-kB inhibitor project, imaging, HEK293T, dual-color eGFP/dsRED, cherry-picks (AID 588398); conditions: 48 h; HEK293T Tet-On dsRED counter-screen channel, at 19.5 µM (top of the series); activity change, negative = inhibition: at the top concentration;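 note: 0% = median of neutral control wells and -100% = median of MG132 positive control wells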

Row | Compound | activity change, negative = inhibition [%]
1 | CC1Cc2ccccc2N1c1ncnc(N)c1[N+](=O)[O-] (stereo not given) | -96.5
2 | CCCn1c(C)cc(C(=O)CN2C(=O)c3ccccc3S2(=O)=O)c1C | -3.28
3 | COc1cccc(/C=N/Nc2nccnc2Cl)c1O | -97.3
4 | COc1ccc(/C=C2\N=C(C)OC2=O)cc1[N+](=O)[O-] | 2.7
5 | CCN1CCN(Cc2ccc(NC(=O)c3ccc(C)c(NC(=O)c4cccc(-c5cn[nH]c(=O)c5)c4)c3)cc2C(F)(F)F)CC1 | -27.1
6 | Cc1cc(N)nc(=O)n1C1CC(O)C(CO)O1 (stereo not given) | 3.25
7 | N/C(=N\OC(=O)c1cccc(Br)c1)c1ccccn1 | 32.5
8 | COc1cc(C=C2CCCC(=Cc3ccc(OCC4CO4)c(OC)c3)C2=O)ccc1OCC1CO1 (stereo not given) | -100
9 | CS(=O)(=O)Nc1ccc(C2=NN(S(C)(=O)=O)C(c3ccccc3)C2)cc1 (stereo not given) | -21
10 | CCSc1nnc(NC(=O)CCn2c(=O)oc3ccccc32)s1 | 0.664
11 | c1nc(NCc2ccc3c(c2)OCO3)c2cc(-c3ccoc3)ccc2n1 | -90.8
12 | COc1ccc(N2C3=[N+](CC2(C)O)c2ccccc2CC3)cc1 (stereo not given) | 6.25
13 | c1ccc(-n2nnc3c(N4CCOCC4)ncnc32)cc1 | -0.029
14 | O=C(NCc1ccco1)C1CC(=O)N(c2cccc(Cl)c2)C1 (stereo not given) | -7.25
15 | COCCn1c(SCC(=O)NCc2ccco2)nnc1-c1c[nH]c2ccccc12 | -19.9
16 | O=C1CCC(C(=O)N2CCCCCC2)CN1CCc1ccc(Cl)cc1 (stereo not given) | 20.9
17 | COc1ccc(NC(=O)/C(C#N)=C/c2cc(C)n(-c3ccc(N4CCOCC4)c([N+](=O)[O-])c3)c2C)cc1 | -16.2
18 | CCOC(=O)c1nc(NCc2ccccc2F)c2ccccc2n1 | -11.5
19 | CCOC(=O)c1cc(-c2ccccc2)n(CC(=O)Nc2cccc(OC)c2)c1C | 1.88
20 | COc1cc(/C=N/NC(=O)c2cc(C34CC5CC(CC(C5)C3)C4)[nH]n2)ccc1O | 125
21 | COc1cc(/C=C2\SC(=S)N(NC(=O)c3ccncc3)C2=O)ccc1O | 19
22 | CCOC(=O)c1cn2nc(N3CCCC3)ccc2n1 | -6.07
23 | COc1ccc2[nH]c(-c3ccc(C)cc3)cc(=O)c2c1 | 61
24 | Cc1ccc(C(=O)Nc2nnc(SCC(=O)N3CCCc4ccccc43)s2)cc1 | -2.69
25 | O=C(C1CC1)N1N=C(c2ccc(Br)cc2)CC1(O)C(F)(F)F (stereo not given) | -8.66
26 | COc1ccccc1OCc1ccc(C(=O)c2ccccc2)cc1 | 3.8
27 | COc1ccccc1C(=O)Nc1c[nH]c(=O)[nH]c1=O | 18.2
28 | COc1ccc(-c2csc(Nc3cccc(C)n3)n2)cc1OC | -8.07
29 | CS(=O)(=O)c1ccc(Sc2nc3ccccc3s2)c([N+](=O)[O-])c1 | -78.6
30 | O=C(Nc1ncc(Br)s1)C(Cc1ccccc1)n1cccc1 (stereo not given) | 2.81
